From the supplement of paper PMC11172423

Columns and labels:
[1] = system: Falciformispora senegalensis CBS197.79; assay: growth relative to untreated control; higher = less inhibition, active = 20 or less
Outline: (§1)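 Compound at 100 or 25 µM was applied for 7 days at 37 °C to hyphal fragments of M. mycetomatis MM55 or F. senegalensis CBS197.79 in 96-well plates. Fragments were suspended in colourless RPMI 1640 with L-glutamine and MOPS at 68–72% transmission at 660 nm, and viability was read with MTS (2 h, 490 nm) or resazurin (600 nm). Growth is reported as blank-corrected metabolic activity relative to the blank-corrected untreated growth control.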

[2] = system: Madurella mycetomatis MM55; assay: as above
Outline: as §1

Measured: growth

Cc1cccc2c1N(C(=O)c1cc(Br)nn1-c1ncccc1Cl)CN(C(C)C)C2=O
inactive: [1]; 25 µM 94% | [1]; 100 µM 93.3% | [2]; 25 µM 91.9% | [2]; 100 µM 153%

CCOC(=O)NCCOc1cnn(Cc2ccccc2)c(=O)c1
inactive: [1]; 25 µM 91.1% | [1]; 100 µM 101% | [2]; 25 µM 100% | [2]; 100 µM 97.3%

Fc1ccc([C@@H]2CCNC[C@H]2COc2ccc3c(c2)OCO3)cc1
inactive: [1]; 25 µM 101%
active: [1]; 100 µM 15.3% | [2]; 25 µM 5.94% | [2]; 100 µM 3.06%

C[C@H](NC(=O)c1cc2nc(C(F)(F)F)ccc2[nH]1)c1ccccc1
inactive: [1]; 25 µM 88.2% | [1]; 100 µM 95.9% | [2]; 25 µM 86.1% | [2]; 100 µM 56.8%

Cc1cc2ncc(C(=O)NCC(C)(C)NCC(=O)N3CCC[C@H]3C#N)cn2n1
inactive: [1]; 25 µM 105% | [1]; 100 µM 102% | [2]; 25 µM 82.4% | [2]; 100 µM 84.8%

CC(C)Oc1ccc(-c2nc(-c3cccc4c3CC[C@@H]4NCCO)no2)cc1C#N
active: [1]; 25 µM 9.29% | [1]; 100 µM 6.46% | [2]; 25 µM 3.06% | [2]; 100 µM 3.42%

Fc1cccc(-c2ccc3c(c2)CC(NCc2c[nH]c4cnccc24)C3)c1 (stereo not drawn)
active: [1]; 25 µM 6.11% | [1]; 100 µM 14.3% | [2]; 25 µM 5.29% | [2]; 100 µM 5.16%

CC(C)Nc1ncc2nc(Nc3cc(Cl)cc(C(F)(F)F)c3)n(C3CCNCC3)c2n1
inactive: [1]; 25 µM 90.2% | [1]; 100 µM 69.2% | [2]; 25 µM 118%
active: [2]; 100 µM 4.67%

COc1ccc2c(O[C@@H]3C[C@H]4C(=O)N[C@]5(C(=O)NS(=O)(=O)C6CC6)C[C@H]5/C=C\CCCCN(C)C(=O)[C@@H]4C3)cc(-c3nc(C(C)C)cs3)nc2c1C
inactive: [1]; 25 µM 103% | [1]; 100 µM 100% | [2]; 25 µM 87.1% | [2]; 100 µM 74.8%

Cc1cnc2nc(NC3COc4ccccc43)nc(NC(C3CC3)C3CC3)c2c1 (stereo not drawn)
active: [2]; 25 µM 7.72% | [2]; 100 µM 8.15%
inactive: [1]; 25 µM 83.2% | [1]; 100 µM 33.4%

CCN1CCC(c2cc(C)c3nc(-c4cc5c(C)nc(C)cn5n4)cc(=O)n3c2)CC1
inactive: [1]; 25 µM 104% | [1]; 100 µM 107% | [2]; 25 µM 80.2% | [2]; 100 µM 89.8%

O=C(OI(OC(=O)C(F)(F)F)c1ccccc1)C(F)(F)F
inactive: [1]; 25 µM 97.9% | [1]; 100 µM 93% | [2]; 25 µM 89.9% | [2]; 100 µM 182%

NC1(c2ccc(-c3nc4ccn5c(O)nnc5c4cc3-c3ccccc3)cc2)CCC1
inactive: [1]; 25 µM 104% | [2]; 25 µM 79.3%
active: [1]; 100 µM 14% | [2]; 100 µM 3.13%

CC(C)c1cc(Oc2ccccc2)cc(C(C)C)c1NC(=S)NC(C)(C)C
inactive: [1]; 25 µM 89.5% | [1]; 100 µM 90.7% | [2]; 25 µM 111% | [2]; 100 µM 166%

C[C@H](NC(=O)c1cc2cccc(F)c2[nH]1)c1ccccc1
inactive: [1]; 25 µM 100% | [1]; 100 µM 90.3% | [2]; 25 µM 26.9%
active: [2]; 100 µM 6.74%

CC(C)(C)c1nn(-c2ccc(Cl)cc2)c2[nH]c(=O)c(CNCc3ccc4c(c3)OCO4)cc12
inactive: [1]; 25 µM 72.1% | [1]; 100 µM 66.3%
active: [2]; 25 µM 5.51% | [2]; 100 µM 6.74%

O=c1[nH]ccc2nc(N[C@@H]3CCNC3)nc(Nc3ccc4c(c3)S(=O)(=O)CC4)c12
inactive: [1]; 25 µM 90.7% | [1]; 100 µM 113% | [2]; 25 µM 62.9% | [2]; 100 µM 104%

Cc1c[nH]c(-c2cccc(C(=O)NC3CCC(CCN4CCc5ccc(C#N)cc5CC4)CC3)c2)n1 (stereo not drawn)
inactive: [1]; 25 µM 74.1% | [1]; 100 µM 92.9% | [2]; 25 µM 38.2% | [2]; 100 µM 88.4%

O=C(Nc1cc(Cl)cc(Cl)c1O)c1c(O)c(Cl)cc(Cl)c1Cl
inactive: [1]; 25 µM 89.9% | [2]; 25 µM 39%
active: [1]; 100 µM 12.5% | [2]; 100 µM 3.21%

CC(=O)c1nn(-c2c(Cl)cc(C(F)(F)F)cc2Cl)c(N)c1S(C)=O (stereo not drawn)
inactive: [1]; 25 µM 94.6% | [1]; 100 µM 83.2% | [2]; 25 µM 119% | [2]; 100 µM 107%

CCc1nn2c(Nc3ccncc3)cc(C)nc2c1-c1ccccc1
inactive: [1]; 25 µM 88.3% | [1]; 100 µM 92.6% | [2]; 25 µM 96.8% | [2]; 100 µM 75.7%

O=C(Nc1cnc2ccccc2c1)c1ccccc1C(=O)c1ccc(F)cc1
inactive: [1]; 25 µM 88.2% | [1]; 100 µM 95.5% | [2]; 25 µM 92.9% | [2]; 100 µM 91.8%
